Results taken from PubChem BioAssay AID1159580 (chemical genetic matrix, 2015).
Hit rate of the full screen: of about 5,500 compounds, about 2,000 (36%) were called active. Not shown: some 18% with an inconclusive outcome. No stated cut-off is given here; in the data, active means normalized growth mostly below about 0.91 (no sharp cut-off); inconclusive means no clear call, values can overlap the other calls; inactive means mostly above about 0.92. The list shows a part of the results.

Assay: chemical genetic growth profiling, strain panel (AID 1159580);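 further: tested at 20 µM; growth read once vehicle control cultures reached saturation at 30 °C; 1 = growth at the plate median or of vehicle wells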
Settings: S. cerevisiae deletion strains, growth OD

Measured: normalized growth

CN(C)CC/C=C1\c2ccccc2COc2ccccc21
inactive: locus YAL013W, strain DEP1, stronger effect = lower value 0.998 | locus YAL040C, strain CLN3, stronger effect = lower value 0.997 | locus YCL061C, strain MRC1 (second series), stronger effect = lower value 0.992 | locus YDR150W, strain NUM1, stronger effect = lower value 1.01 | locus YDR363W, strain ESC2, stronger effect = lower value 0.944 | locus YER002W, strain NOP16, stronger effect = lower value 1.01 | locus YGR078C, strain PAC10, stronger effect = lower value 1.01 | locus YJR075W, strain HOC1, stronger effect = lower value 0.952 | locus YMR263W, strain SAP30, stronger effect = lower value 0.991 | locus YNL128W, strain TEP1, stronger effect = lower value 1.01 | locus YNL153C, strain GIM3, stronger effect = lower value 1.03 | locus YNL175C, strain NOP13, stronger effect = lower value 1.02 | locus YNL197C, strain WHI3, stronger effect = lower value 1 | locus YNL224C, strain SQS1, stronger effect = lower value 1.03 | locus YOR083W, strain WHI5 (second series), stronger effect = lower value 0.997
